Consider 8 compounds from PubChem BioAssay (EPA / NIEHS).

Read-out in assay [1]: Tissue plasminogen activator (tPA), PLAT (gene 5327)
Briefly: BSK_BE3C_tPA: BioMAP Diversity Plus: BE3C Assay for Tissue plasminogen activator (tPA) Biomarker Activity (AID 2283041).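 As to outcome: tPA level quantified by ELISA one day after compound addition.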 To be noted: primary human bronchial epithelial cells; actives raise or lower the signal. The method in brief:
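Using human lung primary bronchial epithelial cells, tPA was measured by ELISA 24 h after dosing; data fitted relative to DMSO.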

Read-out in assay [2]: Interleukin-8 (IL8), CXCL8 (gene 3576)
Briefly: BSK_CASM3C_IL8: BioMAP Diversity Plus: CASM3C Assay for Interleukin-8 (IL8) Biomarker Activity (AID 2283042).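 Also: IL-8 protein level quantified by ELISA.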 To be noted: primary human coronary artery smooth muscle cells; actives raise or lower the signal.

Read-out in assay [3]: Human Leukocyte Antigen - DR isotype (HLADR), HLA-DRA (gene 3122)
Briefly: BSK_CASM3C_HLADR: BioMAP Diversity Plus: CASM3C Assay for Human Leukocyte Antigen - DR isotype (HLADR) Biomarker Activity (AID 2283043).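 Also: cell-surface HLA-DR protein level quantified by ELISA.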 To be noted: primary human coronary artery smooth muscle cells; actives raise or lower the signal.

Read-out in assay [4]: Macrophage colony-stimulating factor (MCSF), CSF1 (gene 1435)
Nature of the assay: BSK_CASM3C_MCSF: BioMAP Diversity Plus: CASM3C Assay for Macrophage colony-stimulating factor (MCSF) Biomarker Activity (AID 2283044).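 Also: M-CSF protein amount quantified by ELISA after 24 h exposure.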 To be noted: primary human coronary artery smooth muscle cells; actives raise or lower the signal.

Read-out in assay [5]: Low-density lipoprotein receptor (LDLR), LDLR (gene 3949)
Nature of the assay: BSK_CASM3C_LDLR: BioMAP Diversity Plus: CASM3C Assay for Low-density lipoprotein receptor (LDLR) Biomarker Activity (AID 2283045).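 Also: LDLR protein level on the cell surface quantified by ELISA.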 To be noted: primary human coronary artery smooth muscle cells; actives raise or lower the signal.

Read-out in assay [6]: Monocyte Chemoattractant Protein-1 (MCP1), CCL2 (gene 6347)
Briefly: BSK_CASM3C_MCP1: BioMAP Diversity Plus: CASM3C Assay for Monocyte Chemoattractant Protein-1 (MCP1) Biomarker Activity (AID 2283046).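 Also: MCP-1 level quantified by ELISA 24 h after dosing.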 To be noted: primary human coronary artery smooth muscle cells; actives raise or lower the signal.

Assay [7] is described as follows: BSK_CASM3C_Proliferation: Cell Proliferation Assessment in the BioMAP Diversity Plus: CASM3C Assay (AID 2283047).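 Also: sulforhodamine B total protein stain as relative cell number at 560 nm; sub-confluent cells exposed 48 h before staining; fitted both ways against DMSO so gain or loss of cell number.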 To be noted: primary human coronary artery smooth muscle cells.
Read-out in assay [8]: Monokine induced gamma interferon (MIG), CXCL9 (gene 4283)
Nature of the assay: BSK_CASM3C_MIG: BioMAP Diversity Plus: CASM3C Assay for Monokine induced gamma interferon (MIG) Biomarker Activity (AID 2283048).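 Also: MIG protein level measured by ELISA.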 To be noted: primary human coronary artery smooth muscle cells; actives raise or lower the signal.

Read-out in assay [9]: serum amyloid A (SAA), SAA1 (gene 6288)
Nature of the assay: BSK_CASM3C_SAA: BioMAP Diversity Plus: CASM3C Assay for serum amyloid A (SAA) Biomarker Activity (AID 2283049).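 Also: SAA protein level quantified by ELISA.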 To be noted: primary human coronary artery smooth muscle cells; actives raise or lower the signal.

A short description of assay [10]: BSK_CASM3C_SRB: Viability Assessment in the BioMAP Diversity Plus: CASM3C Assay (AID 2283050).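 Also: cells exposed to compound for 24 h.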 To be noted: primary human coronary artery smooth muscle cells.
Read-out in assay [11]: Thrombomodulin, THBD (gene 7056)
Nature of the assay: BSK_CASM3C_Thrombomodulin: BioMAP Diversity Plus: CASM3C Assay for Thrombomodulin Biomarker Activity (AID 2283051).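 Also: thrombomodulin protein level measured by ELISA 24 h after dosing.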 To be noted: primary human coronary artery smooth muscle cells; actives raise or lower the signal.

Read-out in assay [12]: Tissue Factor, F3 (gene 2152)
Nature of the assay: BSK_CASM3C_TissueFactor: BioMAP Diversity Plus: CASM3C Assay for Tissue Factor Biomarker Activity (AID 2283052).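 Also: cell surface tissue factor protein level read by ELISA.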 To be noted: primary human coronary artery smooth muscle cells; actives raise or lower the signal.

Read-out in assay [13]: Interferon-gamma inducible Protein 10 (IP10), CXCL10 (gene 3627)
Briefly: BSK_hDFCGF_IP10: BioMAP Diversity Plus: hDFCGF Assay for Interferon-gamma inducible Protein 10 (IP10) Biomarker Activity (AID 2283053). To be noted: primary human foreskin fibroblasts; actives raise or lower the signal. In short, it runs like this: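 Chemical-treated human skin fibroblasts (primary) were sampled at 24 h for IP-10 by ELISA. Both increases and decreases relative to DMSO were scored.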

Read-out in assay [14]: Urokinase-type plasminogen activator receptor (uPAR), PLAUR (gene 5329)
Nature of the assay: BSK_CASM3C_uPAR: BioMAP Diversity Plus: CASM3C Assay for Urokinase-type plasminogen activator receptor (uPAR) Biomarker Activity (AID 2283054).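 Also: cell-surface uPAR protein level quantified by ELISA.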 To be noted: primary human coronary artery smooth muscle cells; actives raise or lower the signal.

Read-out in assay [15]: Vascular cell adhesion molecule 1 (VCAM1), VCAM1 (gene 7412)
Briefly: BSK_CASM3C_VCAM1: BioMAP Diversity Plus: CASM3C Assay for Vascular cell adhesion molecule 1 (VCAM1) Biomarker Activity (AID 2283055).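 Also: VCAM-1 protein level quantified by ELISA on the cells.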 To be noted: primary human coronary artery smooth muscle cells; actives raise or lower the signal.

Read-out in assay [16]: Collagen III, COL3A1 (gene 1281)
Briefly: BSK_hDFCGF_CollagenIII: BioMAP Diversity Plus: hDFCGF Assay for Collagen III Biomarker Activity (AID 2283056). To be noted: primary human foreskin fibroblasts; actives raise or lower the signal. In short, it runs like this:
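Human foreskin fibroblast primary cultures sampled 24 h after dosing; Collagen III quantified by ELISA. Signal fitted bidirectionally against DMSO baseline.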

Read-out in assay [17]: Epidermal growth factor receptor (EGFR), EGFR (gene 1956)
Briefly: BSK_hDFCGF_EGFR: BioMAP Diversity Plus: hDFCGF Assay for Epidermal growth factor receptor (EGFR) Biomarker Activity (AID 2283057). To be noted: primary human foreskin fibroblasts; actives raise or lower the signal. In short, it runs like this:
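Cell-based multiplexed assay in primary human foreskin fibroblasts. EGFR is read by ELISA 24 h after treatment and compared with DMSO controls.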

Read-out in assay [18]: Interleukin-8 (IL8), CXCL8 (gene 3576)
Briefly: BSK_hDFCGF_IL8: BioMAP Diversity Plus: hDFCGF Assay for Interleukin-8 (IL8) Biomarker Activity (AID 2283058). To be noted: primary human foreskin fibroblasts; actives raise or lower the signal. The method in brief:
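Primary human foreskin fibroblasts (hDFCGF system) dosed with chemical; IL-8 measured by ELISA 24 hours later. Bidirectional curve fitting relative to DMSO baseline; cytotoxicity tracked in parallel cultures by SRB total protein staining.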

Read-out in assay [19]: Macrophage colony-stimulating factor (MCSF), CSF1 (gene 1435)
Briefly: BSK_hDFCGF_MCSF: BioMAP Diversity Plus: hDFCGF Assay for Macrophage colony-stimulating factor (MCSF) Biomarker Activity (AID 2283060). To be noted: primary human foreskin fibroblasts; actives raise or lower the signal. The method in brief: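 Human foreskin fibroblast primary cultures; M-CSF measured by ELISA 24 hours after chemical dosing. Bidirectional fitting relative to DMSO, with overt cytotoxicity tracked by parallel SRB total-protein staining (0.1% SRB, 10% TCA fixation, 560 nm).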

Active and inactive are the calls of the source. The calls were made as follows: active = hit-call score of the fitted dose curve at least 0.9, where 1 is the maximum; inactive = score below 0.9.

A word on the AC50: it is the midpoint of the concentration-response curve, whichever way the signal moves. For `CCCCCCCCCCCCCCCCOS(=O)(=O)O`, the concentration at half-maximal activity (AC50) in assay [1] was 14.9 µM (active); in assay [13], 6.13 µM (active); in [16], 18.3 µM (active); in [17], 2.46 µM (active); in assay [18], 15.5 µM (active); in assay [19], 10.2 µM (active). The result in assay [2], in [3], in assay [4], in assay [5], in [6] and in [7] was inactive. Moreover, the result in assay [8], in [9], in assay [10], in assay [11], in [12] and in [14] was inactive. Besides, the result in [15] was inactive.

`COc1cc2c(c(OC)c1OC)-c1ccc(OC)c(=O)cc1[C@@H](NC(C)=O)CC2`: the outcome in assay [1], in assay [2], in assay [4], in [5], in assay [6] and in assay [8] was inactive. Besides, the result in [9], in assay [10], in assay [11], in assay [12], in assay [14] and in assay [16] was inactive. Moreover, the outcome in assay [17], in assay [18] and in assay [19] was inactive. In addition, the AC50 in assay [3] is 0.43 µM (active); in assay [7], 0.148 µM (active); in assay [13], 4.08 µM (active); in assay [15], 0.579 µM (active).

Take `CC1(C)C(=O)N(Cl)C(=O)N1Cl`: the outcome in assay [1], in assay [2], in assay [3], in assay [4], in assay [5] and in assay [6] was inactive. The outcome in [7], in [8], in [9], in assay [10], in [11] and in assay [12] was inactive. For the same compound, the result in assay [13], in assay [14], in [15], in [16], in assay [17] and in assay [18] was inactive. For the same compound, the outcome in [19] was inactive.

As for `O=c1[nH]cnc2c1ncn2[C@H]1CC[C@@H](CO)O1`, the outcome in [1], in assay [2], in [3], in assay [5], in assay [6] and in [7] was inactive. Moreover, the result in [8], in assay [9], in [10], in assay [11], in assay [12] and in assay [13] was inactive. Also, the outcome in assay [14], in [15], in assay [16], in assay [17] and in assay [18] was inactive.

Take `C=CN1CCCC1=O`: the result in assay [1], in assay [2], in assay [3], in assay [4], in assay [5] and in [6] was inactive. Besides, the outcome in assay [7], in [8], in assay [9], in assay [10], in [11] and in [12] was inactive. The outcome in assay [13], in assay [14], in [15], in [16], in assay [17] and in [18] was inactive. Moreover, the result in [19] was inactive.

`Cc1nc(-c2ccccn2)ncc1C(=O)Nn1cc(C)c2cc(F)ccc21`: the result in assay [1], in assay [2], in assay [3], in assay [4], in assay [5] and in [6] was inactive. In addition, the result in assay [8], in assay [9], in [10], in assay [12], in [13] and in assay [14] was inactive. The result in assay [15], in assay [16], in [17], in assay [18] and in assay [19] was inactive. Moreover, the AC50 in assay [7] is 22.6 µM (active); in [11] it was 20 µM (active).

As to `OC[C@H]1O[C@@H]2O[C@H]3[C@H](O)[C@@H](O)[C@@H](O[C@H]4[C@H](O)[C@@H](O)[C@@H](O[C@H]5[C@H](O)[C@@H](O)[C@@H](O[C@H]6[C@H](O)[C@@H](O)[C@@H](O[C@H]7[C@H](O)[C@@H](O)[C@@H](O[C@H]1[C@H](O)[C@H]2O)O[C@@H]7CO)O[C@@H]6CO)O[C@@H]5CO)O[C@@H]4CO)O[C@@H]3CO`, the result in [1], in assay [2], in assay [3], in assay [4], in assay [5] and in [6] was inactive. In addition, the result in assay [7], in assay [8], in [9], in assay [10], in [11] and in [12] was inactive. The outcome in assay [13], in assay [14], in assay [15], in assay [16], in [17] and in assay [18] was inactive. For the same compound, the result in assay [19] was inactive.

For `CCCc1ccccc1`, the result in [1], in assay [2], in [3], in assay [4], in [5] and in assay [6] was inactive. Moreover, the outcome in [7], in assay [8], in [9], in [10], in assay [11] and in [12] was inactive. The outcome in assay [13], in [14], in assay [15], in assay [16], in assay [17] and in [18] was inactive. In assay [19], the result was inactive.
